From PubChem BioAssay come the findings set out here.

Unmarked numbers belong to inactive results. No rule for the calls is given here.

Pantothenate synthetase (Mycobacterium tuberculosis (strain ATCC 25618 / H37Rv)), sequence (P9WIL5 whole entry, looked up): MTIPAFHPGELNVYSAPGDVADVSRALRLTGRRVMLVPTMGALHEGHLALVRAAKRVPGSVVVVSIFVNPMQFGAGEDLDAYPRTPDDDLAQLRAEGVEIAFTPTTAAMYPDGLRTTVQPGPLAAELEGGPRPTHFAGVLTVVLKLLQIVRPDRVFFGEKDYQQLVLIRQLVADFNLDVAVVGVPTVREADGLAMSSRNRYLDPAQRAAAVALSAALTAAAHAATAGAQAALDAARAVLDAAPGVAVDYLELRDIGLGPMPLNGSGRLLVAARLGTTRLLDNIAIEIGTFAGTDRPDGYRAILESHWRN

The assay has as its target Pantothenate synthetase (Mycobacterium tuberculosis (strain ATCC 25618 / H37Rv)) (UniProt P9WIL5). As to the kind of experiment: Recombinant Mtb pantothenate synthetase (PanC) inhibitors, coupled enzyme, confirmatory (AID 375).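 Also: 0% = full reaction with vehicle and 100% = no enzyme background.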 The note with it: coupled enzyme assay; at 10 µM, hits give high values.
On to `O=C(CN1CCCN(S(=O)(=O)c2ccc(F)cc2)CC1)Nc1ccccc1Br`, for which the inhibition was 5%. The same measure for `CCOC(=O)N1CCN(C(=O)C2CC(=O)N(Cc3ccc(OC)cc3)C2)CC1` (stereo not given): 3%; for `CCN(CC)CCOC(=O)c1cccc(OC)c1`: 0%; for `COc1cc(-n2nc(C)c3c2OC(N)=C(C#N)C3c2ccccc2)c(Cl)c(Br)c1O` (stereo not given): 9%. The same measure for `CCOC(=O)c1ccc(NC(=O)CSc2n[nH]c(-c3ccncc3)n2)cc1`: 5%; for `Cc1cc(NS(=O)(=O)c2ccccc2)n(-c2ccccc2)n1`: 0%.

With `CCN(CC)S(=O)(=O)c1cccc(-c2nnc(SCC(N)=O)n2CCc2ccccc2)c1`, the inhibition is 0%. The same measure for `COc1cccc(-c2noc(-c3cccs3)n2)c1`: 1%; for `COCCNC(=O)c1ccc(CS(=O)(=O)c2ccc(OC)cc2)o1`: 0%.

For `CCOC(=O)C1CCCN(C(=O)Cc2ccc(OC)c(OC)c2)C1` (stereo not given), the inhibition was 0%. The figure for `CCCCc1ccc(NC(=O)COCC)cc1` is 0%; for `c1ccc2c(-c3nc(-c4ccncc4)no3)cccc2c1` it is 0%; for `CCC(=O)N1CCN(c2nc(-c3ccccc3)c3c(c2C#N)CCCC3)CC1` it is 4%.

On to `CC(C)(C)c1ccc(C(=O)Nc2cnccn2)cc1`, for which the inhibition is 2%. The figure for `N/C(Cn1nnc(-c2ccccc2)n1)=N\O` is 3%; for `Cc1noc(C)c1S(=O)(=O)NCCN1CCN(c2ccccc2)CC1` it is 4%; for `Cn1c(Cc2ccccc2)nnc1SCC(=O)c1ccc(Br)s1` it is 0%. The figure for `Cc1csc(OCc2ccc(C#N)cc2)n1` is 0%; for `CCn1c(SCc2nc3ccccc3c(=O)[nH]2)nnc1-c1cccnc1` it is 4%; for `O=C1CCCN1CCCNc1ncnc2c1[nH]c1ccc(Cl)cc12` it is 9%.

For the molecule `CCOC(=O)N1CCN(C(=O)CSCC(=O)Nc2nc(-c3ccc(OC)cc3)cs2)CC1`, the inhibition was 0%.

Regarding `Cc1ccc(OCC(=O)N2CCN(C(=O)CCC3CCCC3)CC2)cc1`, the inhibition is 0%. The figure for `Fc1ccc(Cn2nnc(-c3ccc(CN4CCOCC4)cc3)n2)cc1` is 0%; for `CCCN1C(=O)c2cc(C(=O)O)ccc2C1O` (stereo not given) it is 0%. The same measure for `CC1(C)CC(=O)C=C(NCc2ccncc2)C1`: 0%; for `COc1ccc(C2C(C(=O)N3CCCC3)c3cc(OC)c(OC)cc3C(=O)N2C)cc1` (stereo not given): 0%; for `COc1ccc(OCC(=O)N2CCN(C(=O)COc3ccc(Br)cc3)CC2)cc1`: 0%. For the molecule `CCn1nc(C(=O)OCC(=O)c2cc(C)n(Cc3cccs3)c2C)c2ccccc2c1=O`, the inhibition was 1%. The figure for `Cc1ccc(C)c(SCC(=O)Nc2nnc(-c3ccccc3)o2)c1` is 10%. The figure for `CC(=O)Nc1nc(-c2ccc(Cl)cc2)nc(C)c1C(C)=O` is 0%; for `O=C(CCC1COc2ccccc2O1)NCC1COc2ccccc2O1` (stereo not given) it is 0%; for `COc1cc(C(=O)N2CCC(c3nc(-c4cccnc4)no3)CC2)cc(OC)c1OC` it is 0%. The figure for `Cc1nc2ccc(NC(=O)N3CCOCC3)cc2s1` is 4%; for `O=C(OCc1nnc(-c2ccccc2)o1)c1ccc2ccccc2n1` it is 1%. For the molecule `CCN(CC)C(=O)Oc1ccc(NC(C)=O)cc1`, the inhibition is 0%. `CCOCCCNC(=O)C1CCN(C(=O)Nc2ccc(Cl)cc2)CC1`: the inhibition was 3%. Take `CN1CCC(=C2c3ccccc3CC(=O)c3sccc32)CC1`: the inhibition is 2%. On to `O=C1c2oc3ccccc3c(=O)c2C(c2cccnc2)N1Cc1ccco1` (stereo not given), for which the inhibition was 0%. The same measure for `CCOC(=O)N1CCC(NC(=O)C2CCCN2C(=O)OCc2ccccc2)CC1` (stereo not given): 5%; for `CC1CCC(C(=O)NC(C(=O)NCCN2CCC(C)CC2)C(C)C)CC1` (stereo not given): 0%.
